This is an account of results in PubChem BioAssay (EPA / NIEHS).

Inconclusive results are not listed. Activity calls are given as the source filed them. Rule for the calls: active = hit-call score of the fitted dose curve at least 0.9, where 1 is the maximum; inconclusive = response in the unintended direction; inactive = score below 0.9.

Test [1] deals with Cellular tumor antigen p53 (Homo sapiens) (UniProt P04637). Description: TOX21_p53_BLA_p2_ratio: Tox21 HCT-116 p53 Agonism Beta-lactamase Assay, Ratio, Phase 2 (AID 2283592). Put shortly: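 DMSO-normalized, positive-direction endpoint derived from the 460 nm/530 nm FRET ratio in HCT116 p53 beta-lactamase reporter cells exposed 16 h at 37C and loaded with CCF4-AM for 2 h.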
Sequence of Cellular tumor antigen p53 (Homo sapiens) (P04637 whole entry, looked up): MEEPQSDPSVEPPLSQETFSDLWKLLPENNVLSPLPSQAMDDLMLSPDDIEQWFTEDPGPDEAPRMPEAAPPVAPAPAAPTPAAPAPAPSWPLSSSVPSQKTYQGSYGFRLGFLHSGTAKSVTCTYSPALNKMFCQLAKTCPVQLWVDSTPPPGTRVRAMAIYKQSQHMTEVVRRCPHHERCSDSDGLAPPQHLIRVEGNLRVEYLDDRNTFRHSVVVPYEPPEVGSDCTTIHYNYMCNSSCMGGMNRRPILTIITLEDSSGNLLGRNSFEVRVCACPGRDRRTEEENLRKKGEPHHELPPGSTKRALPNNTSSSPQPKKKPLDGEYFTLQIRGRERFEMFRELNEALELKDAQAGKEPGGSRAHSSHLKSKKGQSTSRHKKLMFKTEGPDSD
The nature of test [2]: TOX21_p53_BLA_p3_viability: Viability Assessment in the Tox21 HCT-116 p53 Agonism Beta-lactamase Assay, Phase 3 (AID 2283593).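 Note: cells exposed to compound for 16 h before reading.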 Put shortly: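 HCT116 cells, 4000/well, dosed 5 h after plating by pin transfer (217-fold dilution from DMSO stock) and incubated 16 h at 37C, 5% CO2. Viability read as ATP luminescence with CellTiter-Glo after 30 min at room temperature.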
For test [3], the target named is Cellular tumor antigen p53 (Homo sapiens) (UniProt P04637). Description: TOX21_p53_BLA_p3_ratio: Tox21 HCT-116 p53 Agonism Beta-lactamase Assay, Ratio, Phase 3 (AID 2283596). Put shortly: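 Cells were seeded at 4000/well, rested 5 h at 37C, then dosed with DMSO compound solutions (217-fold dilution) for 16 h. CCF4-AM substrate was loaded for 2 h at room temperature, and the 460/530 nm emission ratio was fitted for gain of signal versus DMSO.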

Test [4] in a line: TOX21_p53_BLA_p4_viability: Viability Assessment in the Tox21 HCT-116 p53 Agonism Beta-lactamase Assay, Phase 4 (AID 2283597).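 Note: hits lower the luminescence signal meaning cytotoxicity.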 The method in brief: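 In this multiplexed secondary endpoint, HCT116 cells (4000 per well, compound at 5 h, 16 h treatment) received CellTiter-Glo after the beta-lactamase read. Luminescence after 30 min RT reflects ATP, and falling signal marks cytotoxicity.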

Test [5] has as its target Cellular tumor antigen p53 (Homo sapiens) (UniProt P04637). Kind of test: TOX21_p53_BLA_p5_ratio: Tox21 HCT-116 p53 Agonism Beta-lactamase Assay, Ratio, Phase 5 (AID 2283599). Put shortly: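 HCT-116 p53-bla cells (4000/well) plated 5 h, dosed with compound (217-fold DMSO dilution) for 16 h at 37 C; CCF4-AM substrate 2 h at room temperature. Activity is the 460/530 nm emission ratio (405 nm excitation), fitted in gain-of-signal direction versus DMSO.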

Test [6] is described as follows: TOX21_p53_BLA_p5_viability: Viability Assessment in the Tox21 HCT-116 p53 Agonism Beta-lactamase Assay, Phase 5 (AID 2283600). Put shortly: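 Here cell health was gauged by ATP levels in wells holding 4000 cells, each treated 16 h with DMSO-delivered compounds at 217-fold dilution; reduced luminescence marked toxicity.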
Test [7] addresses Cellular tumor antigen p53 (Homo sapiens) (UniProt P04637). Kind of test: TOX21_p53_BLA_p4_ratio: Tox21 HCT-116 p53 Agonism Beta-lactamase Assay, Ratio, Phase 4 (AID 2283601). Put shortly:
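HCT-116 p53 beta-lactamase reporter cells (4000/well) preincubated 5 h, then compound (217-fold dilution of DMSO stock) for 16 h at 37C. CCF4-AM substrate added 2 h at room temperature; 460/530 nm emission ratio fitted upward versus DMSO.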

Take `O=C(Cl)c1cc(Cl)cc(Cl)c1`: the outcome in test [1], in test [2], in test [3], in test [4], in test [5] and in test [6] was inactive.

On to `C=C1/C(=C\C=C2/CCC[C@]3(C)[C@@H]([C@H](C)OCCC(C)(C)O)CC[C@@H]23)C[C@@H](O)C[C@@H]1O`, for which the concentration at half-maximal activity (AC50) in test [1] is 12.7 µM (active); in test [3], 14.3 µM (active); in test [5], 13.5 µM (active); in test [7] it was 9.97 µM (active). In addition, the compound was called inactive in test [2], in test [4] and in test [6].

Take `COc1cc2c(cc1N)oc1ccccc12`: the result in test [1], in test [2], in test [3], in test [4], in test [5] and in test [6] was inactive. Also, the half-maximal activity concentration (AC50) in test [7] is 66.1 µM (active).

`CC1=NS(=O)(=O)c2cc(Cl)ccc2N1`: the outcome in test [1], in test [2], in test [3], in test [4] and in test [5] was inactive.

Consider `CC(C)(C)S`, for which the outcome in test [1], in test [2], in test [3], in test [4], in test [5] and in test [6] was inactive. In test [7], the outcome was inactive.

`Cc1cccn2c(=O)c(-c3nnn[nH]3)cnc12`: the outcome in test [1], in test [2], in test [3], in test [4], in test [5] and in test [6] was inactive. Also, in test [7], the outcome was inactive.

Consider `O=C1OC(O)C(C(Cl)Cl)=C1Cl` (stereo unspecified), for which the half-maximal activity concentration (AC50) in test [1] was 13.2 µM (active); in test [2] it was 14.6 µM (active); in test [3], 13.3 µM (active); in test [4] it was 12.7 µM (active); in test [5] it was 25.6 µM (active). Moreover, the result in test [6] and in test [7] was inactive.

In the case of `[O-][n+]1cccc(CO)c1`, the result in test [1], in test [2], in test [3], in test [4] and in test [5] was inactive.

Consider `CO/N=C(\C(=O)N[C@@H]1C(=O)N2C(C(=O)O)=C(COC(C)=O)CS[C@H]12)c1csc(N)n1` (stereo in doubt), for which the result in test [1], in test [2], in test [3], in test [4], in test [5] and in test [6] was inactive. For the same compound, in test [7], the outcome was inactive.

As to `CCN(CC)CCSC(=O)C(c1ccccc1)c1ccccc1`, the result in test [1], in test [2], in test [3], in test [4], in test [5] and in test [6] was inactive. The outcome in test [7] was inactive.

As for `NC(N)=NN=Cc1c(Cl)cccc1Cl`, the result in test [1], in test [2], in test [3], in test [4], in test [5] and in test [6] was inactive. The outcome in test [7] was inactive.

Turning to `Nc1cc(C(Cl)=C(Cl)Cl)c(S(N)(=O)=O)cc1S(N)(=O)=O`, the result in test [1], in test [2], in test [3], in test [4], in test [5] and in test [6] was inactive. In addition, in test [7], the result was inactive.

Consider `CCCCOc1cc(C(=O)OCCN(CC)CC)ccc1N`, for which the result in test [1], in test [2], in test [3], in test [4] and in test [5] was inactive.

On to `CCCCCCCCCCCCCCN(C)C`, for which the outcome in test [1], in test [2], in test [3], in test [4] and in test [5] was inactive.

For the compound `COc1cccc(N(C)C(=S)Oc2ccc3c(c2)CCCC3)n1`, the outcome in test [1], in test [2], in test [3], in test [4], in test [5] and in test [6] was inactive. For the same compound, the outcome in test [7] was inactive.

For the compound `COCC(O)CO` (stereo unspecified), the outcome in test [1], in test [2], in test [3], in test [4], in test [5] and in test [6] was inactive. In test [7], the result was inactive.

Regarding `O=C(O)c1cc(O)c2c(c1)C(=O)c1cccc(O)c1C2=O`, the result in test [1], in test [2], in test [3], in test [4], in test [5] and in test [6] was inactive. Moreover, the outcome in test [7] was inactive.

As for `NCCCNCCSP(=O)(O)O`, the result in test [1], in test [2], in test [3], in test [4], in test [5] and in test [6] was inactive. The result in test [7] was inactive.

Turning to `COC(=O)[C@@H]1[C@H]2C[C@H]3c4[nH]c5ccccc5c4CCN3C[C@@H]2CC[C@@H]1O`, the result in test [1], in test [2], in test [3], in test [4], in test [5] and in test [6] was inactive. For the same compound, the result in test [7] was inactive.

Turning to `Cc1ccc(O)c2ncccc12`, the result in test [1], in test [2], in test [3], in test [4], in test [5] and in test [6] was inactive. For the same compound, in test [7], the result was inactive.

On to `CC(C)(C)NCC(O)c1ccc(O)c(CO)c1` (stereo unspecified), for which the result in test [1], in test [2], in test [3], in test [4], in test [5] and in test [6] was inactive. Moreover, the result in test [7] was inactive.

Turning to `N[C@H](CC(=O)O)C(=O)O`, the outcome in test [1], in test [2], in test [3], in test [4], in test [5] and in test [6] was inactive. Moreover, the result in test [7] was inactive.

Regarding `COc1ncnc(NS(=O)(=O)c2ccc(N)cc2)c1OC`, the outcome in test [1], in test [2], in test [3], in test [4], in test [5] and in test [6] was inactive. In addition, the outcome in test [7] was inactive.

As to `CC1(C)O[C@H]2CC(=O)OC[C@]23[C@H]2CC[C@@]4(C)[C@H](c5ccoc5)OC(=O)[C@H]5O[C@]54[C@]2(C)C(=O)C[C@@H]13`, the outcome in test [1], in test [2], in test [3], in test [4], in test [5] and in test [6] was inactive. For the same compound, the result in test [7] was inactive.

With `CCC[C@@H]1C[C@@H](C(=O)N[C@@H]([C@H]2O[C@H](SC)[C@H](OP(=O)(O)O)[C@@H](O)[C@H]2O)[C@H](C)Cl)N(C)C1`, the result in test [1], in test [2], in test [3], in test [4], in test [5] and in test [6] was inactive. Further, the result in test [7] was inactive.

As a reminder, the AC50 is the concentration giving half of the maximal activity seen.
